Measured values: PubChem BioAssay (NCI)
This is part of a sample that, as a whole, favours compounds with a hit. Of some 79,000 tested, about 15% had one in any assay. Values without a mark were called inactive. Active and inactive are the calls of the source. Rule as the data show it: active = growth inhibition above about 70%; inactive = the rest. Residues, ends and D or L forms follow the SMILES beside them. *: point of attachment. Fmoc = O=C(OCC1c2ccccc2-c2ccccc21)*; Boc = CC(C)(C)OC(=O)*

assay: NCI Yeast Anticancer Drug Screen. Data for the CLN2oe strain (AID 163);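 also: 0% = growth of vehicle-only control cultures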; conditions: S. cerevisiae CLN2oe strain, at 3.7 µM, hits give high values
Method in brief: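 Whole-cell yeast growth assay. A strain engineered for altered cell-cycle control received compound, and inhibition relative to vehicle-treated cultures was recorded.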

SMILES | growth inhibition
O=C(c1ccccc1)[C@H]1Nc2ccc(Cl)cc2[C@H]2OCCC[C@@H]12 | 2%
COc1cc([N+](=O)[O-])c2ncccc2c1Br | -7%
O=S(=O)(c1cccc(C(F)(F)F)c1)N1c2ccccc2-n2cccc2C1c1cccnc1 (stereo not drawn) | -19%
CC(C)(C)OC(=O)NCCCCC(NC(=O)C(Cc1c[nH]c2ccccc12)NC(=O)OCC1c2ccccc2-c2ccccc21)C(=O)O (stereo not drawn) (Fmoc-Trp-Lys(Boc)-OH; configuration not given here) | 1%

same assay, conditions: S. cerevisiae CLN2oe strain, at 11.0 µM, hits give high values

SMILES | growth inhibition
CC(C)C(=O)CC(Sc1ccc(N)cc1)c1ccccc1 (stereo not drawn) | -7%
CC(C)OP(=O)(OC(C)C)/C(Cl)=N/Nc1ccc([N+](=O)[O-])cc1 | 79% (active)
O=[N+]([O-])c1cc(Cl)ccc1S(=O)(=O)c1ccc(Cl)cc1[N+](=O)[O-] | 9%
CCCCCCNCCCNc1c2cc(OC)ccc2nc2cccc([N+](=O)[O-])c12 | -9%
N#CCC(=O)N/N=C(\c1ccccc1)C(c1ccccc1)C1(O)C(=O)Nc2c(Cl)ccc(Cl)c21 (stereo not drawn) | -2%
CN(C)CCNCCCNc1c2ccccc2nc2cccc([N+](=O)[O-])c12 | 2%
CCC[CH2][Ge]([CH2]CCC)([CH2]CCC)[O]C(=O)C(O)c1ccccc1 (stereo not drawn) | 17%
COc1ccc(-c2cc(-c3cc(C)cc(Cl)c3O)nc3[nH]c(=S)[nH]c(=S)c23)cc1 | -3%
O=[N+]([O-])c1ccc(/C=C\c2ccc3c(c2)OCO3)c([N+](=O)[O-])c1 | 7%
O=C1c2ccccc2N2OC3(N4CCCC4)CCCCC3C12c1ccccc1 (stereo not drawn) | -10%
Cc1oc2ccccc2c(=O)c1Cn1nnc2ccccc21 | -4%
CC1(C)OC(=O)C(=Cc2ccc([N+](=O)[O-])s2)C(=O)O1 | 29%
CCN(CC)CCCNc1ccc([N+](=O)[O-])c2nc3ccc(OC)cc3c(NCCCN(CC)CC)c12 | -4%
COc1cccc(/C=C2\S/C(=N/Nc3nc(-c4ccc([N+](=O)[O-])cc4)cs3)NC2=O)c1O | 63%
C1=CCN([B-](c2ccccc2)[C+]2CCCCC2)C=C1 | 1%
O=[N+]([O-])c1cc[n+]([O-])c(Cl)c1 | 12%
CCCNC(=O)OCc1c(COC(=O)NCCC)c(-c2ccc(Cl)c(Cl)c2)n2c1CCC2 | -15%

SMILES | growth inhibition
CC1(C)CC(=O)C(C(=O)Nc2cccs2)=C(O)C1 | 29%
O=C(NO)c1coc2ccccc2c1=O | 4%
COc1ccc(C(C)c2cc3c(cc2OCC(C)=O)OCO3)cc1 (stereo not drawn) | -2%
CCS(=O)(=O)Nc1ccc(Nc2c3ccccc3nc3ccccc23)c(OC)c1 | -2%
O=S(=O)(c1ccccc1)N1CN2CN(C1)CN(S(=O)(=O)c1ccccc1)C2 | -6%
CC1=NN(C(=O)c2ccccc2O)C(=O)/C1=C/c1ccco1 | 81% (active)
O=C1C=C(Br)C(=O)c2ccccc21 | 47%
C[N+](C)([O-])CCCNc1c2ccccc2nc2cccc([N+](=O)[O-])c12 | 33%
Cc1cccc2c(NCCCN(C)C)c3c([N+](=O)[O-])ccc(C)c3nc12 | 41%
OC1(c2ccccc2)C2CC=CC2C1(c1ccccc1)c1ccccc1 (stereo not drawn) | 2%
C[n+]1c(-c2ccc(/C=N/NC(=O)c3ccc(C(=O)N/N=C/c4ccc(-c5cn6ccccc6[n+]5C)cc4)cc3)cc2)cn2ccccc21 | 13%
CCN(CC)CCC(=O)Nc1ccc2sc3ccccc3c(=O)c2n1 | -5%
O=[N+]([O-])c1ccc2nc(=S)[nH]n2c1 | -4%
O=C(c1ccccc1)[C@H]1Nc2ccc(Cl)cc2[C@H]2OCCC[C@@H]12 | -10%
COc1cc([N+](=O)[O-])c2ncccc2c1Br | -11%
O=S(=O)(c1cccc(C(F)(F)F)c1)N1c2ccccc2-n2cccc2C1c1cccnc1 (stereo not drawn) | 74% (active)
CC(C)(C)OC(=O)NCCCCC(NC(=O)C(Cc1c[nH]c2ccccc12)NC(=O)OCC1c2ccccc2-c2ccccc21)C(=O)O (stereo not drawn) (Fmoc-Trp-Lys(Boc)-OH; configuration not given here) | -7%
